GLP1R ag – agonists of human GLP-1 receptor | P43220 | Potency, µM (doses to about 45.6 µM), without a hit: at the highest dose activation, actives largely listed as activators | HEK293 GLP-1R CRE-luciferase, luminescence, 4-6 h; cells express a hypersensitive GLP-1R form | hit rate 0.007% among 380,000; further: % of control where 0% means no effect
Target sequence (P43220 whole entry, looked up): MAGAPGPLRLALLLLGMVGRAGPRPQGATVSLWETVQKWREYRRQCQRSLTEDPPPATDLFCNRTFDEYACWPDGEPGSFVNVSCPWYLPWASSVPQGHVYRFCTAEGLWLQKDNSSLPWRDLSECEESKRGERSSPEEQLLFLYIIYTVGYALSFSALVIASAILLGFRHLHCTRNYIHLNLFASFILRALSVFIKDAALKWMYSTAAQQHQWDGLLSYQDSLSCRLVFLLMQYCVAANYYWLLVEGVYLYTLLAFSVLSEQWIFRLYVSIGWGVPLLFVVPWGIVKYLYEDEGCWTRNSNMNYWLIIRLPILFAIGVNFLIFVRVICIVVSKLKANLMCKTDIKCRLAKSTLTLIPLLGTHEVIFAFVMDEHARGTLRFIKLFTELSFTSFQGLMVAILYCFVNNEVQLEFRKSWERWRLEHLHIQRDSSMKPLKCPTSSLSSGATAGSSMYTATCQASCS
HEK293 tox – cytotoxic in the GLP-1 receptor inverse agonist counter-screen. Potency, µM (doses to about 38.3 µM), inactives show top-dose activity change, negative = inhibition, actives largely listed as inhibitors. HEK293 cAMP-luciferase reporter cells, luminescence, 24 h. hit rate 0.13% among 410,000;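 further: loss of luciferase light is scored as toxicity; on the % scale 0 is the no-effect control and ±100 the full control effect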
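To flag toxic compounds, the library was rerun on cells for 24 hr at 37 deg C and 5% CO2. Viability-linked luminescence was captured 12 min after adding luciferase detection reagent.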
RGS4 inh – blocks human RGS4-accelerated GTP hydrolysis. P49798. Transcreener GDP fluorescence polarization, RGS4-accelerated GTP hydrolysis. Potency, µM (series often up to 114 µM), without a hit: at the top dose activity change, negative = inhibition, usual class: inhibitors. hit rate 0.039% among 390,000. AID 504845; further: on the % scale 0 is the no-effect control and ±100 the full control effect; nearly all actives have a fitted effect of over 75% in size
Target sequence (P49798 whole entry, looked up): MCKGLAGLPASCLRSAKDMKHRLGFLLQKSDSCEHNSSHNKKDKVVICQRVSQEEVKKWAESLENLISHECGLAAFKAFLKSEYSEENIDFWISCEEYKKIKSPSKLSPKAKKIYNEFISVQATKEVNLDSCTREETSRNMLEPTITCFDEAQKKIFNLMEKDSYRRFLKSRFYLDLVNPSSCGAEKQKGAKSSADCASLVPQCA
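MLSMR compounds (23 nl, pin-transferred) preincubated 10 min at room temperature with a 500nM (2x) first reagent, then RGS4 at 900nM (2x) plus Transcreener GDP mix added; fluorescence polarization (620/688 nm) read before and after 90 min at 30 °C.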
GCN5L2 inh – inhibitors of human GCN5L2 histone acetyltransferase. Q92830. GCN5L2 HAT assay, ThioGlo1 CoA-SH fluorescence. Potency, µM (series often up to 58.9 µM), inactives show at the highest dose activity change, negative = inhibition, hits mostly inhibitors. hit rate 0.21% among 390,000. AID 504327; further: on the % scale 0 is the no-effect control and ±100 the full control effect
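Titration-based screen in which CoA formation is detected via maleimide probe ThioGlo1 (50uM) turning fluorescent on thiol reaction; substrates H3(1-25) 75uM and acetyl-CoA 70uM, GCN5L2 20nM, 20 min incubation at room temperature.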
PTHR1 agonist – activates the human parathyroid hormone receptor PTHR1. Potency, µM (top dose mostly 115 µM), for inactives: at the highest dose activation, actives largely listed as activators. Q03431. HEK293 GP2 PTHR1 cells, GloSensor cAMP luminescence, 1 h. hit rate 0.075% among 410,000; further: nearly all actives have a fitted effect of over 55% in size
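HEK-293-derived GP2 cells expressing PTHR1 and a GloSensor cAMP reporter, 3,000/well, plated overnight, given luciferin plus IBMX (each 0.5 mM as added) for 1 h at 37 °C, then compound for 1 h at 37 °C. Luminescence was read after 15 min at room temperature.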
GLP-1R inv ag – inverse agonists of human GLP-1 receptor; HEK293 GLP-1R CRE-luciferase, luminescence, 24 h; GLP-1R form is constitutively active; Potency, µM (doses to about 38.3 µM), for inactives: top-dose activity change, negative = inhibition, most hits filed as inhibitors; hit rate 1.6% among 410,000; AID 624417; further: on the % scale 0 is the no-effect control and ±100 the full control effect; nearly all actives have a fitted effect of over 55% in size
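GLP-1R inverse agonism mode: basal reporter luminescence in engineered HEK293 cells measured after one day of compound exposure at 37 deg C, with a 12 min room-temperature detection step.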
* = called active by the depositor; i = inactive; u = inconclusive; x = not tested or not shown; [ ] = another dose, or the depositor's remark. Most compounds without a hit are left out; they make up all but 1.8% or so of the library. The call rests on the fitted dose curve; in most records, active means well fitted curve in the direction sought with a large enough effect; inconclusive means small, poorly fitted or top-dose-only effect, or another doubt; inactive means no such curve, though single readings can be large; an effect the other way counts as inactive or inconclusive. Potency means the concentration at half of the fitted maximal effect.

SMILES	GLP1R ag	HEK293 tox	RGS4 inh	GCN5L2 inh	PTHR1 agonist	GLP-1R inv ag
Cc1ccnc(NC(=S)NC(=O)/C=C/c2ccccc2)c1	-2.6%	-18.7%	-12.9%	-3.7%	-13.9%	17.1%
O=C(Cc1ccccc1)NCC(=O)OCC(=O)c1ccc2ccccc2c1	x	x	1.8%	x	x	x
CC(=O)c1cccc(NS(=O)(=O)c2c(C(=O)N3CCOCC3)c(C)n(C)c2C)c1	1.3%	-11.4%	20.9%[11.4 µM]	-5.4%	-23.9%	2.6%
CCOc1c(C)cnc2c1c(=O)n(Cc1cccc(Cl)c1)c(=O)n2C	2.7%	36.6%	-2.5%	-4.9%	-11.5%	10µM*
Cc1nc(N)nc(N)c1-c1ccc(Cl)c(Cl)c1	0.4%	-24.3%	-23.9%	x	-37.5%	u
CCCCCCSc1ccc([C@H]2N[C@@](C)(C(=O)OC)[C@H]3C(=O)N(CC)C(=O)[C@@H]23)cc1	25.0%	0.0%	-20.1%	-16.6%	-21.3%	10µM*
CC(C)CCOc1ccc(C(=O)NCC(c2ccco2)N(C)C)cc1 (stereo not given)	17.4%	-2.3%	0.9%	-2.7%	i	7.94µM*
COC(=O)N/N=C/c1cccs1	8.5%	-11.2%	6.3%	14.3%	i	1.0%
Fc1ccc(/C=N/NC(=S)NCCc2ccccc2)cc1F	23.2%	12.6µM*	-25.2%	-3.5%	-4.6%	u
CC(C)(C)Cc1c(-c2ccc(Cl)cc2)nc2ccc(Br)cn12	-2.6%	u	x	x	-87.6%	10µM*
CCOc1cccc(CC(=O)N2CCc3c([nH]c4ccccc34)C2c2ccc(C)cc2)c1OCC (stereo not given)	x	-2.7%	1.5%	-21.4%	i	10µM*
CCCCCC(=O)NC(Nc1ccc(S(N)(=O)=O)cc1)C(Cl)(Cl)Cl (stereo not given)	-9.0%	7.9%	24.3%	-3.6%	i	-23.0%
CC(C)C[C@H](NC(=O)[C@H](Cc1cnc[nH]1)NC(=O)[C@@H](N)Cc1cnc[nH]1)C(=O)NCC(=O)NCC(=O)N[C@@H](C)C(=O)N[C@@H](CCCCN)C(=O)N[C@@H](CCC(N)=O)C(=O)N[C@@H](C)C(=O)NCC(=O)N[C@@H](CC(=O)O)C(=O)N[C@H](C(=O)O)C(C)C	x	x	x	-11.5%	x	x
Cc1ccc(C)c(OCc2cc(C(=O)N3CC[C@@H]4CCCC[C@H]4C3)no2)c1	1.8%	7.0%	6.2%	-10.9%	i	11.2µM*
CCOc1ccccc1OCC(=O)Nc1cccc(S(=O)(=O)N2CCCCCC2)c1	1.9%	3.0%	15.9%	-6.6%	-3.3%	u
O=C(CCc1ccccc1)N[C@@H]1c2ccccc2CC[C@@H]1OCc1ccccc1	2.1%	13.9%	18.2%	-2.1%	25.6%	-4.8%
CNC(=O)c1cn(-c2ccc(Cl)cc2)c(=O)c2ccccc12	2.5%	-18.9%	u	-2.2%	i	-13.6%
Cc1cc(=O)[nH]c2nnc(SCc3c(F)cccc3Cl)n12	x	-11.3%	-8.6%	-0.9%	u	0.4%
Cc1ccc(-c2cc(C(=O)OCC(=O)N(C)c3c(N)n(Cc4ccccc4)c(=O)[nH]c3=O)c3ccccc3n2)o1	11.2%	78.6%	-34.1%	-4.0%	-4.9%	78.7%
Cc1cccc(C2c3[nH]c4ccccc4c3CCN2C(=O)c2noc3c2CCCC3)n1 (stereo not given)	17.2%	-9.1%	-13.0%	-9.6%	-32.8%	7.08µM*
CC1(C)Cc2ccccc2-c2nc3ccccc3c(=O)n21	11.1%	-0.2%	-4.2%	-9.5%	-2.9%[57.5 µM]	7.94µM*
COc1ccc(S(=O)(=O)n2cccc2)cc1	7.9%	8.3%	-4.7%	x	i	10.6%
O=C(c1cc([N+](=O)[O-])ccc1Cl)N1CCc2ccccc21	0.3%	4.0%	0.6%	-3.4%	-15.5%	u
CC(=O)c1c(C)[nH]c(C(=O)Nc2ccc(C)c(S(=O)(=O)N(C)C)c2)c1C	1.4%	-1.2%	-9.7%	0.2%	-39.1%	-5.3%
COC(=O)c1cc2c(-c3ccccc3)cc3ccccn3c-2c1C(=O)OC	13.6%	u	2.1%	-6.9%	i	7.94µM*
SMILES	GLP1R ag	HEK293 tox	RGS4 inh	GCN5L2 inh	PTHR1 agonist	GLP-1R inv ag
CCn1cc(C(=O)N2CCN(c3cc(C)ccc3C)CC2)c(=O)c2cc(S(=O)(=O)N3CCCCC3)ccc21	x	10.7%	0.8%	-0.1%	i	2.5%
NC(=O)c1cc(S(=O)(=O)N2CCN(c3ccc(F)cc3)CC2)cs1	x	3.3%	4.4%	16.0%	-8.4%	-8.1%
CN(C)CCCNC(=O)c1cc2sc3ccccc3c2s1	5.6%	u	5.3%	-7.6%	-5.3%	3.98µM*
Cc1ccc(C(=O)C=CC=Cc2ccccc2)cc1	-0.7%	6.3%	x	x	-34.7%	-7.6%
CCOC(=O)C1CCN(C/C=C/c2ccccc2[N+](=O)[O-])CC1	6.5%	-5.6%	-34.2%	-0.9%	i	-23.6%
Cc1ccc2nc(SCC(=O)Nc3ccc(F)cc3F)nc(=O)n2c1	0.5%	-11.1%	-12.0%	-7.2%	i	15.8%
Cc1onc(-c2ccccc2)c1CNC(=O)Nc1cccc(Cl)c1	12.6%	-6.7%	11.9%	-1.7%	-24.3%	8.91µM*
CCN(c1ccc(NC(=O)c2ccc(Cl)nc2)cc1)C(C)C	-0.3%	-11.4%	-14.5%	-4.1%	i	-22.1%
CN(C)CCCN(Cc1ccccc1)C(=S)Nc1ccc(SC(F)F)cc1	15.3%	-24.9%	-13.3%	6.9%	i	11.2µM*
Cc1cccc(NC(=O)NCCc2c[nH]c3ccccc23)c1	2.7%	-2.3%	9.8%	-1.9%	-11.3%[57.5 µM]	8.91µM*
O=C(O)c1ccccc1N/N=C\c1ccnc2ccccc12	-40.4%	53.7%	28.8%	u	-6.6%	4.47µM*
O=C(OCc1ccccc1)N1CCC2CC1c1cc(-c3ccc(F)cc3)ccc12 (stereo not given)	15.9%	18.0%	-16.3%	x	-31.0%	u
Cc1ccc(Oc2c(C(N)=O)cc([N+](=O)[O-])cc2[N+](=O)[O-])cc1	-34.7%	u	0.1%	-3.3%	-9.7%	11.2µM*
CC(C)c1ccc(CCNC(=O)c2ccc([N+](=O)[O-])cc2)cc1	13.4%	-15.6%	-1.4%	17.0%	-32.1%	3.55µM*
COc1ccc2c(c1)OC[C@H]1[C@H]2N2C(=O)CN(CCc3c[nH]c4ccccc34)C(=O)[C@@]2(C)[C@H]1c1ccccc1	-2.5%	7.2%	-14.2%	-8.9%	i	5.01µM*

Screens from PubChem.
